A selection: hits, their analogues and other compounds. The true share with any hit is near 3.5%.
GPR151 activ – activators of human GPR151, primary screen, cell-based, PathHunter beta-arrestin, luminescence | G-protein coupled receptor 151 (Homo sapiens), Q8TDV0 | PathHunter beta-arrestin GPR151 cells | activation, % at 11.2 µM | actives 1% (n = 650,000) | AID 1508602, 2020; in the data active means activation above about 4.9%;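 further: 0% = median of compound wells and 100% = cells with positive control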
FBW7 act – FBW7 E3 ligase activators, primary screen, biochemical, AlphaScreen, human; actives 0.13% (n = 650,000); AID 1259310, 2017; normalized activity (activation), % at 26.1 µM; AlphaScreen FBW7–phospho-cyclin E peptide binding, activator screen; in the data active means normalized activity above about 1.9%;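 further: purified mutant Fbw7 with reduced substrate affinity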
TEAD-YAP block – TEAD-YAP interaction inhibition, primary screen, TEAD-YAP interaction inhibitor project, luminescence, HEK-TIYL cells; TEAD-Gal4/YAP UAS-luciferase luminescence; actives 1.4% (n = 640,000); AID 1259422, 2018; inhibition, % at 9.12 µM; in the data active means inhibition above about 32%;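 further: 0% = median of test compound wells and 100% = reference inhibitor wells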
MITF inh – MITF inhibitors, primary screen, biochemical, AlphaScreen, human | AlphaScreen MITF homodimerization, bead proximity signal | actives 0.91% (n = 650,000) | Microphthalmia-associated transcription factor (Homo sapiens), O75030 | inhibition, % at 2.6 µM | AID 1259374, 2018; in the data active means inhibition above about 50%;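 further: 0% = vehicle wells with protein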
Target sequence (O75030 whole entry, looked up): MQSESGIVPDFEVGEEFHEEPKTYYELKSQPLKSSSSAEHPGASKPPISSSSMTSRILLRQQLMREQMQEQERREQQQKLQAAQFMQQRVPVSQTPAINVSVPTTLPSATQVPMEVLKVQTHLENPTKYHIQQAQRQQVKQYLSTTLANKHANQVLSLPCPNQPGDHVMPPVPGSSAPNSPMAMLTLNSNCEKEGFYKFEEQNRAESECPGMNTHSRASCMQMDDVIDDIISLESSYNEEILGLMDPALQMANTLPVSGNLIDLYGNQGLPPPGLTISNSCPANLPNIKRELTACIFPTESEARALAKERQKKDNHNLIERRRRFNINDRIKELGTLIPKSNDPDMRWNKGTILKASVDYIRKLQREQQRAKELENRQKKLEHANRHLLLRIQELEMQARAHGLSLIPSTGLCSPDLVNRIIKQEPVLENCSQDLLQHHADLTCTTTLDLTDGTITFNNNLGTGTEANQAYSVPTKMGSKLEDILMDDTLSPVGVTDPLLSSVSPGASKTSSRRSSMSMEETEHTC
Numbers without * were called inactive; . = no result given.

SMILES	GPR151 activ	FBW7 act	TEAD-YAP block	MITF inh
COC(=O)c1ccc(S(=O)(=O)N2CCCc3ccccc32)cc1	2	0	62*	-12
O=C(OC(c1ccccc1)c1nccc2ccccc12)c1ccc(F)cc1 (configuration not stated)	1	1	52*	-18
C[C@H]1[C@@H](OC(=O)CCC(=O)O)O[C@@H]2OC3(C)CC[C@H]4[C@H](C)CC[C@@H]1[C@@]24OO3	0	0	82*	-1
C/C(=N\NC(=O)COc1ccc(Cl)cc1)c1cc(O)ccc1O	0	0	-17	1
Cc1cc(C(=O)COC(=O)c2cccc(NS(C)(=O)=O)c2)c(C)n1Cc1ccccc1	0	0	57*	-6
CC(CC(=O)Nc1cc([N+](=O)[O-])ccc1Cl)c1ccccc1 (configuration not stated)	-1	0	-12	2
CCOc1ccccc1N1CCN(C(=O)c2cc(-c3ccccc3)nc3ccccc23)CC1	1	0	45*	-6
O=C1CC(c2cccc(Cl)c2)Cc2nc(N3CCOCC3)ncc21 (configuration not stated)	0	0	0	-4
CCCC(=O)Nc1nn2c(CCC)nnc2s1	0	0	-4	0
Fc1ccc(-c2cc3nc4c(c(NCCCN5CCOCC5)n3n2)CCC4)cc1	0	0	-8	4
O=S(=O)(NNc1c(F)c(F)cc(F)c1F)c1ccccc1	0	0	0	1
O=C1c2ccccc2C(=O)C12OC(c1ccc(Br)cc1)C1(C(=O)c3ccccc3C1=O)C2c1ccc(F)cc1 (configuration not stated)	0	0	-5	63*
CN(C)CCN(C(=O)CCl)C1CCS(=O)(=O)C1 (configuration not stated)	0	0	9	18
O=C(/C=C/c1ccc(O)c(O)c1)O[C@H](Cc1ccc(O)c(O)c1)C(=O)O	0	.	.	90*
O=C(COc1ccccc1)Nc1ccc(N2CCC(NCc3ccccc3)CC2)cc1	1	0	34*	10
CCOc1ccccc1NC(=O)Nc1cccn(Cc2ccccc2Br)c1=O	0	0	8	5
Oc1c(C(c2cccs2)N2CCOCC2)cc(Cl)c2cccnc12 (configuration not stated)	0	0	57*	7
CC(=O)Nc1cccc(C(F)(F)F)c1	0	0	-4	-9
Nc1cccc(-c2nc(N)c3ncn(-c4ccsc4)c3n2)c1	0	0	54*	3
O=C(Nc1c(C(=O)Nc2ccc3c(c2)OCCO3)oc2ccccc12)c1ccco1	0	0	-4	-10
Cc1ccc2nc(-c3ccccc3Br)cn2c1	-6	0	73*	-8
Cc1csc2nc(CCNC(=O)CCC(=O)O)cn12	3	0	2	-7
COc1cccc2c1NC(c1ccc(C(=O)O)cc1)C1CC=CC21 (configuration not stated)	-2	-1	11	71*
O=C(CCNC(=O)Oc1ccccc1)NC1CCCCC1	-1	1.9*	6	7
N#Cc1nnc2c(N=Nc3ccccc3)c(=O)[nH]n2c1N	1	0	-12	21
SMILES	GPR151 activ	FBW7 act	TEAD-YAP block	MITF inh
CCN(CC)c1ncnc2c1cnn2-c1ccc(Cl)cc1	0	0	70*	-6
COc1cccc(C(=O)N2CCC3(CC2)CC3C(=O)Nc2ccccc2)c1OC (configuration not stated)	0	0	9	2
O=[N+]([O-])c1ccc(Sc2nnnn2-c2ccccc2)c(Cl)c1	0	0	34*	21
CN(C)c1ccc(/C=N/S(=O)(=O)NC2=NCCCCC2)cc1	0	0	2	-5
COc1cc(/C=N/Nc2n[nH]c(=O)[nH]c2=O)ccc1O	0	0	15	-20
COc1ccc(-c2cc(Nc3cc(OC)c(OC)c(OC)c3)ncn2)cn1	-1	0	-5	3
COc1cccc(C(=O)/C=C/Nc2cccc(O)c2)c1	-9	1	97*	17
Cc1ccc2nc(-c3ccccc3)cn2c1	-10	1	98*	-3
Cc1ccc(C2CC(C(F)(F)F)n3nc(C(=O)Nc4cc(Cl)ccc4O)cc3N2)cc1 (configuration not stated)	1	0	-2	5
COc1cc(C(C)=O)ccc1OCC(=O)Nc1nccs1	-6	0	56*	8
CC(OC(=O)c1c(F)cccc1F)C(=O)Nc1ccc(Cl)cn1 (configuration not stated)	0	0	0	-4
CCOC(=O)CSC1=C(C#N)C(c2ccc(C)s2)CC(=O)N1 (configuration not stated)	-1	0	54*	20
Cc1cccc(-n2c(COc3ccccc3C)nnc2SCC(N)=O)c1	1	0	-20	-14
COc1ccc(-c2cc(Nc3cc(OC)c(OC)c(OC)c3)nc(N)n2)cc1	2	0	41*	-17
COCCCNC(=O)c1ccc2c(c1)N=C(C)c1c(C)ccc(C)c1S2	0	0	56*	8
CCC(C)c1ccccc1OCCCNCCN (configuration not stated)	1	0	15	13
O=[N+]([O-])c1cc(Cl)c(Sc2nc3ccccc3s2)c(Cl)c1	0	1	49*	35
COc1cc(S(=O)(=O)Nc2ccccc2C(=O)O)c(OC)cc1Cl	1	0	14	13
CCSCCOC(=O)C1=C(C)NC2=C(C(=O)C(C(=O)OC)C(C)C2)C1c1ccc(OC)cc1OC (configuration not stated)	0	0	-3	3
N#CC1=C(N)OC2=C(CCC/C2=C/c2ccoc2)C1c1ccoc1 (configuration not stated)	2	0	-12	58*
COC(=O)c1cnc(N2CCCCCC2)c2ccccc12	-1	0	-19	3
CCc1c(C)nc2ncnn2c1N1CCC(C(=O)Nc2ccc(C)cc2)CC1	-1	0	12	9
Cc1ccc(-n2c(-c3ccncc3)n[nH]c2=S)cc1	-1	0	11	-5
Cc1ccc(NC(=O)c2cc([N+](=O)[O-])cc(Cl)c2O)c(C)c1	-9	0	53*	6
CCOC(=O)CCCN1C(=O)S/C(=C/c2ccc(OC)cc2)C1=S	-1	1	47*	9
SMILES	GPR151 activ	FBW7 act	TEAD-YAP block	MITF inh
O=C(NN=c1c(=O)c2ccccc2c1=O)c1cccc(S(=O)(=O)N2CCCCC2)c1	-2	0	-1	17
COc1cc(/C=C(\C(=O)c2ccc(C)cc2)c2nc3ccccc3o2)cc(OC)c1OC	1	0	69*	8
c1ccc2c(c1)ccc1c2nc2ccccn21	-9	0	-4	-12
CCOc1ccc(CCNC(=O)Cn2ncn3cccc3c2=O)cc1OCC	0	0	2	0
N#Cc1c(NC(=O)CN2CCN(c3ccccn3)CC2)sc2c1CCCC2	1	0	2	1
c1cn(-c2ccc(Nc3nc(NCCN4CCOCC4)c4ncn(C5CCCCC5)c4n3)cc2)cn1	0	0	47*	8
CCCCN(C)S(=O)(=O)c1ccc(C(=O)Nc2sc3c(c2C(=O)N2CCOCC2)CCN(C(=O)OCC)C3)cc1	-1	0	6	10

Assay outcomes (PubChem)
